# Data taken from PubChem BioAssay (NCI).
# The panel holds about 83,000 compounds, 20% with a hit somewhere; the sample as a whole holds those more often.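 Step 1: grow cells in 96-well plates. Step 2: add test compound at a single concentration. Step 3: incubate 48 h. Step 4: record percent growth.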 A number with no mark means an inactive call. Calls of active or inactive are those of the source. How the source made its calls: active means growth percent below 10; inactive means the rest.
# What was measured:
# Experiment in all cases: NCI-60 one-dose screen, 48 h (100 = growth as untreated, 0 = no growth, -100 = all killed)
# Conditions in all cases: 10 µM unless noted
# DU-145 prostate = system: DU-145 prostate
# K-562 leukemia = system: K-562 leukemia
# MALME-3M melanoma = system: MALME-3M melanoma
# MDA-MB-231 breast = system: MDA-MB-231 breast
# RXF 393 renal = system: RXF 393 renal
# SF-268 CNS = system: SF-268 CNS
# SF-295 CNS = system: SF-295 CNS
# SF-539 CNS = system: SF-539 CNS
# UACC-257 melanoma = system: UACC-257 melanoma
# M14 melanoma = system: M14 melanoma
SMILES,growth (DU-145 prostate),growth (K-562 leukemia),growth (MALME-3M melanoma),growth (MDA-MB-231 breast),growth (RXF 393 renal),growth (SF-268 CNS),growth (SF-295 CNS),growth (SF-539 CNS),growth (UACC-257 melanoma),growth (M14 melanoma)
O=c1[nH]c([C@@H]2CCCN2)nc2c1oc1ccc(Cl)cc12,73.1%,43%,64.2%,67.3%,72.4%,65.2%,52.7%,12.6%,64.6%,53.6%
CCOc1cc2ncc(C#N)c(Nc3ccc(F)c(Cl)c3)c2cc1NC(=O)/C=C/CN(C)C,-56.6% (active),-16.4% (active),-77.5% (active),-38.8% (active),-83% (active),-19.9% (active),9.82% (active),-85.9% (active),-63% (active),-83.1% (active)
CN1CCN(c2ccc(C(=O)Nc3n[nH]c4ccc(Cc5cc(F)cc(F)c5)cc34)c(NC3CCOCC3)c2)CC1,19.7%,-47.8% (active),-83.4% (active),-68.7% (active),-90.5% (active),-60.5% (active),-70.4% (active),-92.4% (active),-85.4% (active),-79.7% (active)
CC(=O)c1c(C)c2cnc(Nc3ccc(N4CCNCC4)cn3)nc2n(C2CCCC2)c1=O,39.1%,6.83% (active),2.27% (active),36.5%,-0.541% (active),46.7%,70.3%,27.4%,-11.7% (active),29.2%
O=c1[nH]ccc2c(S(=O)(=O)N3CCCNCC3)cccc12,62.2%,104%,82.2%,87.3%,57.8%,54.3%,74.5%,76.5%,99.1%,88.3%
Cn1ccnc1C(=O)/C=C/c1ccc(CC(=O)Nc2ccc(C(F)(F)F)cc2)cc1,7.72% (active),6.29% (active),77.5%,8.95% (active),-1.43% (active),16.4%,7.9% (active),-36.8% (active),77.9%,21.3%
CN1CC[C@@H](c2c(O)cc(O)c3c(=O)cc(-c4ccccc4Cl)oc23)[C@@H]1CO,10.7%,4.81% (active),-46.8% (active),6.99% (active),-62.8% (active),3.32% (active),3.04% (active),-33.3% (active),-25.8% (active),-35.4% (active)
Cc1cc(Nc2nc(N[C@@H](C)c3ncc(F)cn3)ncc2Cl)n[nH]1,99.5%,77.6%,56.4%,83.8%,24.4%,72%,94.4%,80.8%,71.1%,58.7%
COC1CCC(N2C(=O)CNc3ncc(-c4ccc(C(C)(C)O)nc4)nc32)CC1 (stereo not given),4.44% (active),4.22% (active),-17.6% (active),14.2%,-28.5% (active),18.5%,-15.4% (active),-21.9% (active),-15.8% (active),2.03% (active)
CNS(=O)(=O)Nc1nccc(Cc2c(C)c3ccc(Oc4ncccn4)cc3oc2=O)c1F,61.3%,26.2%,4.1% (active),41%,44.9%,78%,70.6%,68%,-5.41% (active),13.3%
Nc1nc(N)c2nc(-c3cccc(O)c3)c(-c3cccc(O)c3)nc2n1,80.8%,28.5%,91.3%,96.5%,70.8%,58.2%,89.8%,81.7%,65.4%,87.5%
Cc1ccc(NC(=O)c2ccc(CN3CCN(C)CC3)cc2)cc1Nc1nc(-c2cccnc2)cs1,76.5%,3.08% (active),-9.2% (active),33.8%,32.9%,70.8%,3.18% (active),-81.5% (active),17%,35.5%
COc1cc2cc(NCc3ccc(F)cc3)nc(C)c2cc1OC,58.1%,11.7%,87.7%,45.9%,59.7%,50.7%,40.7%,-4.69% (active),88.8%,32.2%
CC1(COc2ccc3c(c2)ncn3-c2ccc3cccc(N4CCC(N)CC4)c3n2)COC1,15.9%,0.523% (active),20.8%,4.69% (active),-58.6% (active),9.66% (active),59.8%,-82.3% (active),-50.3% (active),2.82% (active)
C#Cc1cccc(Nc2ncnc3cc4c(cc23)OCCOCCOCCO4)c1,47.8%,36.2%,84.8%,67.4%,40.7%,51.6%,39.6%,80.5%,38.9%,49.2%
CN1CCN(c2ccc(OC(F)(F)F)c(Nc3ncc4c(n3)-c3c(c(C(N)=O)nn3CCO)CC4)c2)CC1,10.2%,8.71% (active),83.6%,32.1%,32.9%,35.6%,33.4%,3.87% (active),47.6%,10.2%
CN1[C@@H]2CC[C@H]1/C(=C\c1ccccc1)C1=C2[C@@H](c2ccccc2)C(C#N)=C(N)O1,51.5%,64.4%,88.8%,94.9%,63%,77%,83.8%,97.8%,54.6%,75.6%
COc1ccc(Br)cc1NC(=O)Nc1cccc2c1ccn2Cc1ccnc(N)c1,58.7%,4.41% (active),42.1%,-2.75% (active),16.3%,47.5%,-6.47% (active),27.5%,32.5%,-30.2% (active)
CNc1ncc2cc(-c3cc(NC(=O)NCCC(C)(C)C)c(F)cc3C)c(C)nc2n1,32.6%,3.92% (active),1.23% (active),1.7% (active),-23.3% (active),26.5%,25.5%,27.5%,-10.3% (active),-12.4% (active)
CN1C/C=C\CCOc2cccc(c2)-c2ccnc(n2)Nc2cccc(c2)C1,5.04% (active),-18.5% (active),-79.4% (active),-38.6% (active),-86.1% (active),-50.8% (active),-86.3% (active),-91.8% (active),-73.7% (active),-78.4% (active)
Cn1ccnc1C(=O)/C=C/c1ccc(CC(=O)Nc2ccc(Br)cc2)cc1,3.61% (active),6.58% (active),75.5%,10.1%,21%,16.2%,19.4%,-38.5% (active),79.1%,53.6%
O=C(Nc1nc2cccc(-c3ccc(CN4CCS(=O)(=O)CC4)cc3)n2n1)C1CC1,35.4%,36.5%,105%,81.8%,50.7%,70.7%,88.8%,79.1%,86.2%,90.8%
CCn1cc(-c2ccnc3[nH]c(-c4cccc(CN(C)C)c4)cc23)c(-c2ccc(NC(=O)N(C)C)cc2)n1,40.2%,1.59% (active),46.9%,14%,-24.8% (active),33.5%,16.1%,5.58% (active),40.8%,21.4%
CCN(CC)CCNC(=O)c1c(C)[nH]c(/C=C2\C(=O)Nc3ccc(F)cc32)c1C,33.2%,-22.3% (active),-82.6% (active),0.117% (active),-71.4% (active),39.6%,67.3%,-88.8% (active),-40.4% (active),-77% (active)
CNC(=O)c1cc(Oc2cccc3nc(Nc4ccc(Oc5ccccc5)cc4)ccc23)ccn1,83.4%,41%,78.2%,71.6%,91.3%,75.4%,60.2%,90.8%,77.2%,68.6%
